Tau fibril FP = inhibitors of human tau fibril formation. P10636. K18 P301L tau heparin fibrillization, Alexa594 FP, 6 h. Potency, µM (series often up to 57.7 µM), inactives show at the highest dose activity, negative = inhibition, most hits filed as inhibitors. hit rate 0.39% among 280,000. AID 1468; note: potency is the fitted concentration of half-maximal effect; nearly all actives have a fitted effect of over 55% in size
Target sequence (P10636 561-689 P618L limits assumed): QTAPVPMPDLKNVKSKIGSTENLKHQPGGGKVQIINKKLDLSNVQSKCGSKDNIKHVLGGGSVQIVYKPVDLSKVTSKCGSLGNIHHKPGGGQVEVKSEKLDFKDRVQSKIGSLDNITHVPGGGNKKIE
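Heparin (20 uM) drove fibril formation of recombinant tau K18 P301L, 15 uM unlabeled with 0.24 uM Alexa 594 label, for 6 hr at 37 C in 100 mM sodium acetate pH 7. Fluorescence polarization (555/632 nm) read 1 hr after 30 uM ThT.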
Tau fibril ThT = tau fibrillization inhibition (ThT binding). recombinant tau K18 P301L, heparin-induced fibrillization, ThT fluorescence. P10636. hit rate 2.1% among 270,000. AID 1460. Potency, µM (doses to about 57.4 µM), for the others: top-dose activity, negative = inhibition, usual class: inhibitors; note: potency is the fitted concentration of half-maximal effect; nearly all actives have a fitted effect of over 55% in size
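Heparin-induced (20 uM) aggregation of recombinant human K18 P301L tau, 15 uM unlabeled with 0.24 uM labeled, pH 7 acetate buffer, 6 hr at 37 C with compound. Fibrils quantified by 30 uM ThT fluorescence after 1 hr ambient incubation.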
Sfp inh = inhibitors of Bacillus subtilis Sfp phosphopantetheinyl transferase | Q9F4F7 | Biochemical Sfp PPTase activity, qHTS | Potency, µM, without a hit: largest response in the series, negative = inhibition, hits mostly inhibitors | hit rate 3.5% among 310,000 | AID 1490;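 note: the enzyme is Sfp with the accession as filed and its product quenches rhodamine fluorescence; potency is the fitted concentration of half-maximal effect; 0% = enzyme reaction without inhibitor and -100% = no enzyme wells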
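Compounds were incubated with enzyme (final 15 nM) for 15 min at room temperature before substrate addition started the reaction. Fluorescence at 525 nm excitation, 598 nm emission was recorded immediately and after 30 minutes.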
Tau fluor cs = counter-screen for tau fibril formation inhibitors | tau K18 P301L Alexa594 fluorescence, heparin fibrillization | Potency, µM (titrated, usually from 57.7 µM), for the others: top-dose activity change, negative = decrease | hit rate 0.93% among 280,000 | AID 1463; note: potency is the fitted concentration of half-maximal effect; nearly all actives have a fitted effect of over 55% in size
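Human tau K18 P301L (15 uM unlabeled, 0.24 uM Alexa 594-labeled) in 100 mM sodium acetate pH 7 with 20 uM heparin, 6 hr at 37 C. ThT 30 uM added, 1 hr ambient; Alexa 594 FP and total fluorescence read at 555/632 nm.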
FBPA coupling cs = inhibits coupling enzyme system, counter-screen for aldolase hits. coupling enzyme system counterscreen, AmpLite Red fluorescence. activity change, negative = inhibition, % at 58.2 µM, hits read low. hit rate 0.67% among 290,000. AID 2472; in the data active = activity change below about -30%
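Coupling enzymes only (glyceraldehyde-3-phosphate) + compound, at 57.5 uM final, 10 min RT; add substrate/coupling/AmpLite Red mix, 20 min RT; fluorescence ex 525/em 598 nm. Actives flag coupling-system interference.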
An asterisk follows results filed as active; ? = inconclusive; / = no result given; ! = a repeat was not active; [ ] = another dose, or the depositor's remark. Only some compounds are listed: those with a hit (about 5.2% of all), similar ones and a draw of the others. Unless noted, calls come from the whole dose curve; as a rule, active = well fitted curve in the direction sought with a large enough effect; inconclusive = small, poorly fitted or top-dose-only effect, or another doubt; inactive = no such curve, though single readings can be large; an effect the other way counts as inactive or inconclusive. Unless noted, % is set by controls: 0 for no effect and ±100 for the full control effect.

SMILES	Tau fibril FP	Tau fibril ThT	Sfp inh	Tau fluor cs	FBPA coupling cs
C[C@H]1C(c2cccc(Cl)c2)=NN(c2ccccc2)[C@@H]1CO	9.8%[81.3 µM]	?	-11.6%	15.8µM*[quencher]	2.0
CCOC(=O)c1c(NC(=O)/C=C/c2ccccc2)sc2c1CCCC2	-5.8%	-6.1%	/	-10.3%	/
CCCCC1=CC2=CC(=O)C(C)(OC(=O)CC)C(=O)C2=CN1C1CCCC1 (stereo not drawn)	1.9%[11.6 µM]	-6.6%[11.5 µM]	25.3%	-5.5%[11.6 µM]	-32.9*!
O=C(NC(=S)Nc1cccc([N+](=O)[O-])c1)c1ccco1	3.3%	-3.9%	?	-1.3%	-0.8
O=C(O)c1ccc(-n2cc(-c3cc4ccccc4oc3=O)[nH]c2=S)cc1	-4.2%	?	3.16µM*	-13.3%	-1.8
O=C(CCS(=O)(=O)c1ccccc1)Nc1nc(-c2cccs2)cs1	3.9%	-11.0%	-0.8%	-23.7%	0.9
CC(C)(C)c1ccc(OCC(=O)NCc2ccco2)cc1	-7.0%	-13.2%	10.9%	-11.6%	-1.2
Cc1ccc(CNC(=O)CCN2C(=O)COc3ccc(C)cc32)cc1	0.6%	-11.9%	/	-15.2%	/
C/C(=N\NC(=O)Cc1csc(N2CCOCC2)n1)c1ccccc1	3.7%	-7.8%	-8.7%	-9.6%	-0.4
O=C(CSc1nnc(-c2ccco2)o1)N1CCCCC1	/	/	7.4%	/	1.1
CCCC(=O)N(c1ccc2oc(C)c(C(C)=O)c2c1)S(=O)(=O)c1ccc(C)cc1	-6.1%	-6.4%	/	-9.2%	/
COc1cc(C(=S)N2CCCC2)cc(OC)c1O	-9.7%	1.8%	50.1µM*	-14.5%	-1.0
COc1cccc(-c2nc(SCc3ccc(C)cc3)n3[nH]c(=O)cc3n2)c1	-2.6%	?	/	?	/
CCCCC#Cc1ccccc1CC(=O)Nc1ccccc1	-9.9%	?	13.5%	-19.3%	-1.9
COC(=O)Cc1ccc(NC(=S)NCCO)cc1	-4.9%	6.4%	4.1%	2.8%	0.9
CC(=O)Nc1ccc(S(=O)(=O)NNC(=S)NCC2CCCO2)cc1 (stereo not drawn)	/	/	56.2µM*	/	0.1
Cc1ccc(/C=N/NC(=O)c2csc(C)c2)o1	-9.0%	?	7.7%	-6.7%	0.6
Cc1ccc2cc(C=C(C#N)C#N)c(N3CCCCC3)nc2c1	?	25.1µM*	-12.8%	-16.9%	0.1
Cc1ccc[n+](/C(C(=S)NCc2ccco2)=C(/[O-])c2ccccc2Cl)c1	-10.2%	-7.9%	44.7µM*	-10.0%	-32.4*
Cc1ccc(NC(=O)CCCn2c3ccccc3c(=O)c3cc(C)ccc32)c(Br)c1	-0.4%	-14.5%	/	-14.2%	/
CN1/C(=C/C(=O)c2nc(S(C)(=O)=O)ncc2Cl)C(C)(C)c2ccccc21	14.5%	5.01µM*	-8.9%	-2.8%	2.3
O=C(CSc1ccccn1)N1CCN(c2ccccc2)CC1	7.1%	0.8%	-17.5%	-2.8%	1.2
Cc1nn(C)c2c1c(C(F)(F)F)cc(=O)n2C(C)C(=O)NCCc1ccc(Cl)cc1 (stereo not drawn)	-5.2%	-9.4%	/	-14.9%	/
COc1cccc(NC(=O)NNC(=O)CCc2ccc(O)c(O)c2)c1	/	/	56.2µM*	/	-2.6
CN1CCN(c2nc3c(S(=O)(=O)c4ccccc4)nnn3c3ccsc23)CC1	-10.2%	-3.6%	/	-9.1%	/
SMILES	Tau fibril FP	Tau fibril ThT	Sfp inh	Tau fluor cs	FBPA coupling cs
NS(=O)(=O)c1ccc(NC(=S)NCC2CCCO2)cc1 (stereo not drawn)	0.4%	2.0%	44.7µM*	0.0%	2.2
O=C(O)c1ccc(-c2sc(Nc3ccccc3)n[n+]2-c2ccccc2)cc1	/	/	50.1µM*	/	2.4
COc1ccccc1CNC(=O)c1ccc(N2CCCC2)c(NC(=O)NCc2ccc(F)cc2)c1	6.4%	7.7%	/	-15.0%	/
CCOc1cc(/C=C2\C(=O)ON=C2c2ccccc2)cc(Br)c1O	/	/	79.4µM*	/	-0.3
COc1ccc(S(=O)(=O)Nc2ccc3c(c2)OCO3)cc1	?	-13.8%	-4.4%	-17.7%	-0.4
Cn1c(N)c(C(=O)COC(=O)c2ccccn2)c(=O)n(C)c1=O	-7.1%	-0.5%	6.0%	-1.2%	0.8
COc1ccc(C[C@H]2CN3C(=NC[C@@H]3Cc3ccccc3)N2CCNC(=O)c2ccc(C)c(Br)c2)cc1	0.5%	?	31.6µM*	-3.9%	3.3
Fc1ccccc1-n1[nH]nnc1=S	5.3%	-4.9%	25.1µM*	1.4%	1.2
CC[n+]1c(C=C2C=C(C)OC(C)=C2)sc2ccccc21	1.2%	25.1µM*	1.4%	2.5%	0.5
CC(C)(C)n1nnnc1C(c1ccncc1)N1CCN(c2ccc(O)cc2)CC1 (stereo not drawn)	-5.5%	-22.5%	15.8µM*	-19.1%	-19.4
C=CCOC(=O)N[C@@H](Cc1ccccc1)/C(C(=O)OC)=C(\C)NCc1ccccc1	-3.2%	1.0%	-28.7%	-3.2%	3.2
Cc1ccc2c(c1)c(=O)c1ccccc1n2CCCC(=O)Nc1c(F)cccc1F	-14.5%	-2.2%	/	-6.9%	/
N#Cc1c(NC(=O)CCC(=O)O)sc2c1CCCC2	3.3%	0.3%	0.0%	0.7%	8.8
COc1ccc(OC)c(C2=Nn3c(nnc3-c3ccccc3OC)SC2)c1	/	/	-7.9%	/	-6.7
CC(NC(=O)CN(c1ccc(Cl)cc1Cl)S(=O)(=O)c1ccccc1)c1ccccc1 (stereo not drawn)	1.0%	-15.1%	/	-21.7%	/
OC(COCC(F)(F)C(F)(F)C(F)(F)C(F)F)Cn1c2ccc(Cl)cc2c2cc(Cl)ccc21 (stereo not drawn)	10µM*	5.1%	35.3%	?	-3.1
CC1CCCN(C(=O)c2ccc3c(c2NCCO)C(=O)c2ccccc2C3=O)C1 (stereo not drawn)	9.8%	?	-7.9%	-23.3%	-3.9
COc1cccc(-c2ccc3ncnc(Nc4ccccc4)c3c2)c1	/	/	1.0%	/	0.2
COc1ccc(N=Nc2nc(-c3ccccc3)c(-c3ccccc3)[nH]2)cc1	6.1%	3.98µM*	14.8%	?	1.1
Cc1cc(C(=O)N/N=C/c2ccc(O)c(O)c2O)c(C)n1-c1ccccc1	7.8%	3.4%	8.91µM*	-3.1%	-32.6*
CCOC(=O)c1cc(-c2ccc(OC)cc2)n(CCC(=O)Nc2cccc(C)c2C)c1C	5.3%	1.2%	/	-9.6%	/
O=C(Nc1sc2c(c1C(=O)c1ccc(Cl)cc1)CCCC2)c1cccnc1	-12.2%	?	31.6µM*	?	5.1
COc1cccc(/C=C2\CCc3ccccc3C2=O)c1	-11.5%	?	-21.8%	-21.2%	-2.0
Cn1ccc(C(=O)NC(=S)N2CCSCC2)n1	-6.2%	-2.5%	44.7µM*	-3.0%	4.4
Cn1c(=O)c2c(SCC(=O)Nc3ccccc3C(F)(F)F)nc(C3CCCC3)nc2n(C)c1=O	3.6%	6.0%	/	10.4%	/

Source: PubChem (National Center for Advancing Translational Sciences (NCATS))
